The record followed here is PubChem BioAssay.

Molecules are shown by their SMILES. Unmarked numbers belong to inactive results. The source made the active and inactive calls. Unless noted, no stated cut-off is given here; in the data, active means inhibition above about 44%; inactive means the rest.

Assay [1] in a line: StAR promoter reporter inhibitors, counter-screen for LRH-1 inverse agonist project, cell-based, luminescence, high throughput (AID 651611; in the data active means inhibition above about 28%). The conditions noted are these: StAR promoter luciferase reporter counterscreen, at 3.6 µM, active compounds read high.
Assay [2] concerns the target Nuclear receptor subfamily 5 group A member 2 (Homo sapiens) (UniProt O00482). Description: NR5A2 activity suppression in reporter cells – cell-based, luminescence, confirmation (AID 651613; in the data active means inhibition above about 42%;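 further: HEK293T cells co-transfected with LRH-1 and StAR promoter luciferase reporter; 0% = vehicle wells and 100% = parental cells lacking receptor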). The note with it: cell-based LRH-1 luciferase reporter, inverse agonism; at 3.6 µM; active compounds read high.
The target of assay [3] is Steroidogenic factor 1 (Homo sapiens) (UniProt Q13285). Briefly: inverse agonism at SF1 nuclear receptor – cell-based, luminescence, high throughput, counter-screen for LRH-1 inverse agonist project (AID 651614).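 Further: cells cotransfected with StAR promoter reporter and SF1 expression vector; 0% = vehicle on cells with receptor and 100% = vehicle on cells lacking receptor.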 The note with it: cell-based SF1 luciferase reporter, at 3.6 µM, active compounds read high.
Assay [4] in a line: compounds suppressing VP16-driven luciferase signal – cell-based, luminescence, high throughput, counter-screen for LRH-1 inverse agonist project (AID 651615; in the data active means inhibition above about 33%). The conditions noted are these: Gal4-VP16 luciferase reporter cells, at 3.6 µM, active compounds read high.

Sequence of Nuclear receptor subfamily 5 group A member 2 (Homo sapiens) (O00482 whole entry, looked up): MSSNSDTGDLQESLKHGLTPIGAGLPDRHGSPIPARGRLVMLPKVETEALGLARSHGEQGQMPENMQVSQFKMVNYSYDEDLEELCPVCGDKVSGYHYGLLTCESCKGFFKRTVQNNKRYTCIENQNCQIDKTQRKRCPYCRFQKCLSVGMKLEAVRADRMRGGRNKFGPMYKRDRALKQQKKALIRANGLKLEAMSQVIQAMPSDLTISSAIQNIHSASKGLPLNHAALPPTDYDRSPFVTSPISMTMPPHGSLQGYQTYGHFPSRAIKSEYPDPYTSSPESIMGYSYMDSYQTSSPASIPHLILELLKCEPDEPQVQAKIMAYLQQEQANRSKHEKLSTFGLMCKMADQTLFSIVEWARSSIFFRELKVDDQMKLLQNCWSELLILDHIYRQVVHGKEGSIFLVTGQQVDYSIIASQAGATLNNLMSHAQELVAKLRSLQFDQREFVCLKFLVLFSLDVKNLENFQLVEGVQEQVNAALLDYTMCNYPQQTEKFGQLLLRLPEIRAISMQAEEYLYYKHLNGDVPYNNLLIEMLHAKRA
Sequence of Steroidogenic factor 1 (Homo sapiens) (Q13285 whole entry, looked up, the tested form may be a part): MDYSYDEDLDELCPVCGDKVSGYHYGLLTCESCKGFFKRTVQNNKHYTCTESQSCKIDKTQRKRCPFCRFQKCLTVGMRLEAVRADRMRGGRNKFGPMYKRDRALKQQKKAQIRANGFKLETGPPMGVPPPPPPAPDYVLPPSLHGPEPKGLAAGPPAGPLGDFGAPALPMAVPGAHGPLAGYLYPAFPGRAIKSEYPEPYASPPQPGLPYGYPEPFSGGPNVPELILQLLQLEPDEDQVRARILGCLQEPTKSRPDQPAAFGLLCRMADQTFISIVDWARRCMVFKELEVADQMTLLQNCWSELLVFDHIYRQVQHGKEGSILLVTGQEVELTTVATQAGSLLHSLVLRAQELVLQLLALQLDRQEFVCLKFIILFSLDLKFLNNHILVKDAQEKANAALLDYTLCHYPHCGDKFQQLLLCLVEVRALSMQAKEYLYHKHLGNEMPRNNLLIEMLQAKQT

In the case of `CN1c2ccccc2C(C)(C)C12C=Nc1c(cc(N3CCOCC3)c3ccccc13)O2` (stereo not drawn), the inhibition was 9% in assay [1], 19.1% in assay [2], 21.1% in assay [3] and 4.98% in assay [4].
On the same counts, the results for `CCCCNC(=O)CSc1nc2ccc(NC(=O)CSc3nnc(COc4ccccc4C)n3C)cc2s1` are 2.43%, 61.2% (active), 61.3% (active) and -5.17%.
Consider `COc1cc(/C=N/n2nnnc2N)ccc1OCc1c(C)no[n+]1[O-]`, for which the inhibition in assay [1] was 9.05%; in assay [2] it was 54.4% (active); in assay [3] it was 42.6%; in assay [4], 10.5%.
On the same counts, the results for `O=C1CC(c2cccc([N+](=O)[O-])c2)c2ccc3ccccc3c2N1` (stereo not drawn) are 11.8%, 40.8%, 39.5% and 9.31%.
Consider `COc1cc(NCCCCCCN)c2ncccc2c1OC`, for which the inhibition in assay [1] is 22.3%; in assay [2], 49% (active); in assay [3] it was 43.6% (active); in assay [4], -3%.
On the same counts, the results for `Cn1ncc(Cl)c1C(=O)NCc1ccc2c(c1)OCO2` are -2.54%, 45.4% (active), 50.1% (active) and 15.7%.
With `O=C(CCl)NCc1cc(-c2ccc(Cl)cc2)no1`, the inhibition in assay [1] is 43.5% (active); in assay [2], 70.7% (active); in assay [3], 72.3% (active); in assay [4], -3.6%.
On the same counts, the results for `O=C(COc1ccc2c3c(c(=O)oc2c1)CCCC3)NCCCN1CCOCC1` are 14.4%, 44.6% (active), 45% (active) and -6.23%.
For `CCNc1cc(N2CCCC2)ccc1[N+](=O)[O-]` the same measures were 10.6%, 40.2%, 44% (active) and -8.79%.
For `CN1C(=O)NC(c2ccccc2[N+](=O)[O-])C2=C1CC(C)(C)CC2=O` (stereo not drawn) the same measures were 3.55%, 19%, -6.97% and 0.8%.
Turning to `COc1cccc(C(=O)COc2cccc(NC(=O)c3cccc([N+](=O)[O-])c3)c2)c1`, the inhibition in assay [1] was 14.4%; in assay [2] it was 62.4% (active); in assay [3] it was 59.3% (active); in assay [4], 2.28%.
Regarding `CC(C)N1CCc2c(sc(NC(=O)c3ccc([N+](=O)[O-])o3)c2C(N)=O)C1`, the inhibition was 37.6% (active) in assay [1], 55.4% (active) in assay [2], 56.4% (active) in assay [3] and -8.36% in assay [4].
For `Oc1cccc(Nc2nc(N3CCOCC3)nc(N3CCOCC3)n2)c1` the same measures were 24.7%, 45% (active), 21.6% and 21%.
For `COc1cc(C2c3cc4c(cc3OC(NNC(N)=S)C2C)OCO4)cc(OC)c1OC` (stereo not drawn) the same measures were 49.2% (active), 35.4%, 44.2% (active) and 14%.
As for `O=[N+]([O-])c1cccc(-c2ccc(/C=N/NC(=S)NCc3ccco3)o2)c1`, the inhibition is 10.6% in assay [1], 48.5% (active) in assay [2], 51.2% (active) in assay [3] and -3.67% in assay [4].
For `COc1ccc(NC(=O)Cn2c(C)cc(=O)c3ccccc32)cc1` the same measures were 0.15%, 64.9% (active), 53.2% (active) and 35.1% (active).
Consider `CCN(CC)S(=O)(=O)c1ccc(NC(=O)c2ccc(CN3CCOCC3)cc2)cc1`, for which the inhibition was 23.9% in assay [1], 57.5% (active) in assay [2], 57.4% (active) in assay [3] and 54.4% (active) in assay [4].
For `O=C(c1c(F)c(F)c(F)c(F)c1F)N1CCN(c2cccc(C(F)(F)F)c2)CC1` the same measures were 7.83%, 49.5% (active), 44% (active) and 11.4%.
`Cc1ccc(S(=O)(=O)N2CCc3ccccc3CC2)cc1`: the inhibition is 39.2% (active) in assay [1], 66.3% (active) in assay [2], 56.7% (active) in assay [3] and 53.9% (active) in assay [4].
For `O=C(Nc1ccc(N2CCN(C(=O)c3ccc(Cl)cc3)CC2)cc1)c1ccc([N+](=O)[O-])o1` the same measures were 24.9%, 51.9% (active), 66.2% (active) and 1.04%.
In the case of `COCCSc1ccccc1C(=O)NCc1ccc2c(c1)OCO2`, the inhibition in assay [1] was 6.49%; in assay [2], 39.5%; in assay [3], 48.9% (active); in assay [4] it was 2.27%.
For `Cc1ccc2nsnc2c1NC(=O)c1ccc([N+](=O)[O-])o1` the same measures were 14.4%, 57.8% (active), 55.7% (active) and -22.5%.
With `Cc1no[n+]([O-])c1COc1ccc(/C=N/n2nnnc2N)cc1`, the inhibition in assay [1] was -1.3%; in assay [2] it was 51.9% (active); in assay [3], 48.4% (active); in assay [4] it was 0.06%.
In the case of `Cn1nc(C(C)(C)C)cc1C(=O)NCc1ccc2c(c1)OCO2`, the inhibition in assay [1] was 14.8%; in assay [2] it was 59.8% (active); in assay [3] it was 58.3% (active); in assay [4], 50.6% (active).
For `COc1ccc(NC(=O)CN2C(=O)NC3(CCCC3)C2=O)cc1` the same measures were -8.92%, 51.2% (active), 47.5% (active) and -17.1%.
Consider `CS(=O)(=O)c1ccc(-c2cc(NC=O)c3ncc(-c4ccc(F)cc4)n3c2)cc1`, for which the inhibition was 13.9% in assay [1], 56% (active) in assay [2], 55% (active) in assay [3] and 1.21% in assay [4].
For `CCc1ccc2oc(C(=O)NCc3ccncc3)c(C)c2c1` the same measures were -4.67%, 53.2% (active), 61% (active) and 6.18%.
